# Screens from PubChem.
# Shown are actives, neighbours in structure and some others; about 3.5% of the full set was active somewhere.
# BoNT-A LC inh2 = BoNT A light chain protease inhibition | inhibition, % at 10 µM | multiplex microsphere protease substrate cleavage, flow cytometry | 360,000 tested, 0.17% active; further: plate controls were buffer without enzyme for full effect and enzyme alone for no effect
# BoNT-F LC inh = inhibitors of Botulinum neurotoxin F light chain protease | Multiplex microsphere protease cleavage assay, flow cytometry | inhibition, % at 10 µM | 360,000 tested, 0.22% active | AID 588497; in the data active means inhibition above about 35%, passing the limit was not always enough; inconclusive means no clear call, values can overlap the other calls; further: plate controls were buffer without enzyme for full effect and enzyme alone for no effect
# Anthrax LF prot = anthrax lethal factor protease inhibition; multiplex microsphere protease cleavage assay, LF; inhibition, % at 10 µM; 360,000 tested, 0.12% active; further: plate controls were buffer without enzyme for full effect and enzyme alone for no effect
# Target sequence (P15917 whole entry, looked up): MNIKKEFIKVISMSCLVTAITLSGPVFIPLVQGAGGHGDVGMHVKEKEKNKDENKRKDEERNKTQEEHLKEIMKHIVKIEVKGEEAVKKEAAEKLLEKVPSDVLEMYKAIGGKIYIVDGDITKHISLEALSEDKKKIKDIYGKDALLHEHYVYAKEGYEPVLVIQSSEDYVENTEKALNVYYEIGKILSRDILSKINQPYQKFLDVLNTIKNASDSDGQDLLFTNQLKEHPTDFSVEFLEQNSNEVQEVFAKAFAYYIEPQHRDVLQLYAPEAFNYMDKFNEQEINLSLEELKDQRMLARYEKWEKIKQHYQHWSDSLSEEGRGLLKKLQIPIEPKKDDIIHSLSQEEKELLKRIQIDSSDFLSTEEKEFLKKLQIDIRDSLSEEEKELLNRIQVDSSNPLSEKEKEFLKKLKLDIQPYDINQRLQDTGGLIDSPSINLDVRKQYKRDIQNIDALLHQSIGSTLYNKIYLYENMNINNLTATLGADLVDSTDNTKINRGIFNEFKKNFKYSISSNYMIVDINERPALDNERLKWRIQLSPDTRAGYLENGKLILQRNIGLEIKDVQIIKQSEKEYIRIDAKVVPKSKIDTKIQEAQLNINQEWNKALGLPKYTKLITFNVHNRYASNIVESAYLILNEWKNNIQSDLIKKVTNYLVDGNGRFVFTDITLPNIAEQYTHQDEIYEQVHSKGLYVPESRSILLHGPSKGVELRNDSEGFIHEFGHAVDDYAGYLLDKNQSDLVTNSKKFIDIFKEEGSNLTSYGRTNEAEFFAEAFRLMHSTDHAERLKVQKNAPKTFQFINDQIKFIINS
# Bead autofluor = counter-screen for toxin protease inhibitors: compound fluorescence. compound autofluorescence counterscreen, microsphere flow cytometry; stronger effect = higher value. 360,000 tested, 3.1% active. fluorescence intensity (test concentration not listed); in the data active means fluorescence intensity above about 16000; inconclusive means no clear call, values can overlap the other calls
# Active calls of the source: *; ? = inconclusive. Unless noted, no stated cut-off is given here; in the data, active means inhibition above about 30%; inconclusive means no clear call, values can overlap the other calls; inactive means below that.
SMILES,BoNT-A LC inh2,BoNT-F LC inh,Anthrax LF prot,Bead autofluor
C[C@H](N)c1nnc(SCC(=O)N(C)C)o1,-2,-2,-1,20911*
Cc1cccc(C)c1N1C(=O)C2ON(c3ccccc3)C(c3ccncc3)C2C1=O (stereo not given),?,-4,0,22531*
CCCn1nc(C(=O)Nc2ccc3c(c2)OCCO3)c2ccccc2c1=O,-4,-4,-3,6690
O=[N+]([O-])c1cccc(/C=C/c2nc(C=Nc3ccc4ccccc4c3)c(O)o2)c1,-2,2,2,17170*
CCN1C(=O)[C@H]2[C@@H](c3ccc(C)cc3)N3C(=O)N(c4ccc(OC)cc4)C(=O)[C@@]3(CC)[C@H]2C1=O,0,4,6,3937
Cc1noc(C)c1COC(=O)CCOc1ccccc1,-2,-4,-1,17725*
CCn1cc(/C=C(\NC(=O)c2ccccc2OC)C(=O)NCCN2CCOCC2)c2ccccc21,0,-2,-5,2941
O=C(Nc1cccc(OC(F)(F)F)c1)c1ccc(Br)o1,-2,-2,-3,16998*
O=C(Oc1ccc2c(c1)OCO2)c1ccc(Br)c(S(=O)(=O)N2CCOCC2)c1,?,-2,-2,23166*
CC(C)(C)C1CCC2(CC1)C(C#N)=C(SCC(=O)NC1CCCCC1)NC(=O)C2C#N (stereo not given),-1,0,-2,7931
COc1ccccc1N1CCN(C(=O)CSc2nc3ccccc3[nH]2)CC1,0,-4,-2,11200
O=C(O)CCCNC(=O)CCn1nnc2ccccc2c1=O,-1,-4,-2,4894
O=C(N/C(=C\c1ccccc1)C(=O)N1CCOCC1)c1ccccc1Cl,-142,-223,-33,42511*
O=C(c1cc2cc(F)ccc2[nH]1)N1CCCC(Nc2ccc(F)cc2)C1 (stereo not given),1,1,-2,4264
COC(=O)C(Cc1ccccc1)NC(=O)CNC(=O)c1ccccc1OC (stereo not given),-3,-18,-5,3970
Cc1ccc(-n2c(C)cn(C(=O)c3ccccc3)c2=S)cc1,2,2,-1,15652
Cc1nn(CCC#N)c(NC(=O)c2ccc(Cl)cc2Cl)c1P(=O)(Nc1ccc([N+](=O)[O-])cc1)N1CCOCC1 (stereo not given),1,3,0,16178*
CC1CCCN(S(=O)(=O)c2ccc(NC(=O)CN3CCN(C)CC3)cc2)C1 (stereo not given),0,-2,1,16136*
CCOC(=O)c1[nH]c(C)c(C(=O)N2CCN(c3ccc(F)cc3)CC2)c1C,4,2,-2,21567*
CCCC(=O)CN1C(=O)C2(OCCO2)c2ccccc21,-1,1,-3,22726*
O=C(COC(=O)c1cccnc1Nc1ccccc1F)NCCN1C(=O)CSC1=O,10,69*,-1,4198
CCN(CC(=O)Nc1c(F)cccc1F)C(=O)c1ccc(COc2ccccc2)o1,3,-5,4,6079
CC1=C(C(=O)N(C(C)C)C(C)C)CC(CC(=O)NCCN2CCOCC2)C(=O)N1CCC1=CCCCC1 (stereo not given),0,-4,-8,5839
Cc1ccc(C2=NN(S(C)(=O)=O)C(c3ccc4c(c3)OCO4)C2)cc1 (stereo not given),2,3,3,8387
O=C(NCCCN1CCOCC1)/C(=C/c1cccs1)NC(=O)c1ccccc1,-2,0,1,5782
SMILES,BoNT-A LC inh2,BoNT-F LC inh,Anthrax LF prot,Bead autofluor
Cc1ccc(C(=O)NCC(=O)OCC(=O)NC(C)C2CC3CCC2C3)cc1 (stereo not given),4,6,3,?
COc1cc(NC(=O)Cc2ccccc2)ccc1NC(=O)c1ccccc1,1,14,-5,4105
O=c1[nH]c(C(Cl)(Cl)Cl)nc2ccc3ccccc3c12,0,-7,0,4466
N/C(=N\OC(=O)Cc1ccc(-c2ccccc2)cc1)c1cccc([N+](=O)[O-])c1,-1,-4,-4,16257*
Cc1nc(NC(=O)c2ccccc2)sc1-c1csc(NCCc2ccccc2)n1,4,2,2,25254*
CCc1nnc(NC(=O)CSc2nc3ccccc3o2)s1,1,2,-1,22539*
Cc1ccccc1OCC(=O)N/N=C1\CCOc2c(C)cccc21,-1,0,0,20512*
CCOc1cc(NC(=S)Nc2cccc(OC)c2)c(OCC)cc1NC(=O)C(C)C,?,-3,-6,23255*
O=C(/C=C/Nc1cccc(C(F)(F)F)c1)C(F)(F)F,?,1,-1,20521*
CC(C)(C)c1nc(CN2CCOCC2)ccc1O,2,2,-2,21380*
O=C(O)C1(C(=O)O)CCC2(CCCCC2)CC1,0,-4,3,3825
O=C(CSc1nc(-c2ccccc2)c(-c2ccccc2)o1)Nc1nnc(-c2ccccc2)s1,1,-2,-2,22803*
CN(C)S(=O)(=O)N1CCN(c2ccccc2)CC1,-1,-10,-3,8151
COC(=O)Cc1c(O)ccn(Cc2cccc3ccccc23)c1=O,1,0,-1,21316*
Cc1cc(C(=O)Nc2cc(C(F)(F)F)ccc2N2CCOCC2)no1,0,7,0,5797
Cc1ccc(Cn2c(C(=O)NCCCN3CCOCC3)cc3sccc32)cc1,-2,-3,-5,24158*
COc1ccc(C(=O)c2oc3ccccc3c2N)cc1,-4,-8,-2,20810*
CCc1nnc(NC(=O)c2ccc(COc3ccc(C)cc3)o2)s1,-1,-1,1,23447*
CC(Nc1ccc(Cl)c(Cl)c1)C(=O)NN (stereo not given),?,?,6,4127
COc1ccc(-c2nc3ccc(C)cn3c2Cc2ccccc2)cc1OC,0,-12,-3,4427
COC(=O)c1cc(=O)nc2sc(-c3ccc(F)cc3)nn12,-1,-6,-1,8601
COc1ccc(CNc2oc(COc3ccc(Cl)cc3)nc2C#N)cc1,-4,-10,-3,20982*
O=C(COC(=O)Cc1ccccc1F)NC(=O)NC1CCCC1,0,-2,3,5207
Cn1cccc1Cc1nnc(SCC(=O)NCc2ccco2)n1-c1ccc(F)cc1,?,4,-6,22151*
Cc1ccc(S(=O)(=O)N2C(=O)CCC2C(=O)N2CCCCC2)cc1 (stereo not given),0,?,-18,4194
SMILES,BoNT-A LC inh2,BoNT-F LC inh,Anthrax LF prot,Bead autofluor
CNC(=O)c1[nH]cnc1C(=O)NCC(=O)OCc1ccccc1,0,-4,-5,4072
COc1cccc(-c2nc(NC(C)C)c3ccccc3n2)c1O,-4,-7,-6,24838*
CC1(C)CC(=O)C2=C(C1)N(Cc1ccccc1)C(=O)C2(NC(=O)C(C)(C)C)C(F)(F)F (stereo not given),-2,-5,-2,24235*
O=C(NCc1ccc2c(c1)OCO2)c1ccc2c(c1)OCO2,-1,-1,-2,4997
COc1ccccc1OC(C)C(=O)O (stereo not given),1,1,0,20529*
CCOC(=O)c1c(C)[nH]c(C)c1C(=O)COC(=O)c1ccc(S(=O)(=O)N(CC)CC)cc1,?,-3,-7,16763*
Cc1ccc(N(C(=O)c2csnn2)C(C(=O)NC2CCCCC2)c2cccnc2)cc1 (stereo not given),1,9,0,3829
COCCNC(=O)C1(C)CCCN(CCSc2ccccc2)C1 (stereo not given),0,-2,0,3837
Cn1c(=O)c2c(nc(Sc3ncccn3)n2Cc2ccccc2Cl)n(C)c1=O,6,7,-2,18229*
CN1CN(C)C(c2ccncc2)=C1c1ccncc1,-2,-9,-6,3032
CN(C1CCCCC1)S(=O)(=O)Cc1ccccc1,3,2,3,22622*
